Assay results as given in PubChem BioAssay (Tox21).
Records with an inconclusive call do not appear. The source made the active and inactive calls. Unless noted, calls follow the shape of the dose curve; as a rule, active = well fitted curve in the direction sought with a large enough effect in the repeat runs; inconclusive = weak or mixed curves; inactive = no such curve, though single readings can be large; an effect the other way counts as inactive or inconclusive.

Tests used:
[1] = target: Thyrotropin-releasing hormone receptor (Homo sapiens) (UniProt P34981); assay: qHTS assay to identify small molecule agonists of the thyrotropin-releasing hormone receptor (TRHR) signaling pathway (AID 1346891; calls by dose curve;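 also: HEK293 cells expressing TRHR with calcium dye readout; series mostly up to about 58 µM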)
Sequence of Thyrotropin-releasing hormone receptor (Homo sapiens) (P34981 whole entry, looked up): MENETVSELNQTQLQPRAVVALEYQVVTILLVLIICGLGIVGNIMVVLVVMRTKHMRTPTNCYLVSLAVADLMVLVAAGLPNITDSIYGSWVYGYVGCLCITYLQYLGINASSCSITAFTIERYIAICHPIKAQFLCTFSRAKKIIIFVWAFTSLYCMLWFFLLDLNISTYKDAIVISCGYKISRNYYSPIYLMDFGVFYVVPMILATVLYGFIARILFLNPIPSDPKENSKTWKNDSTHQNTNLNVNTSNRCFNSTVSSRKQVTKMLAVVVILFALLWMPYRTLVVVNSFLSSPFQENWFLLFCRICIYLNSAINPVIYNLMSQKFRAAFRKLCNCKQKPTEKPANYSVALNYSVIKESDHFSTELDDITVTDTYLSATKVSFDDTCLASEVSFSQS
How it was run: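 Overnight-plated (18 h, 37 °C, 5% CO2) TRHR-Hek293 cells; 2 h calcium dye at 37 °C; compound in DMSO; 3-min kinetic fluorescence read.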

[2] = Caspase-3/7 induction in HepG2 cells by small molecules, qHTS assay (AID 1346978); also: nearly all actives have a fitted effect of over 15% in size
How it was run: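 Wild-type HepG2 cells (2,000/well) were settled 5 h at 37 C, 5% CO2, then exposed to compounds in DMSO for 17 h. Caspase-3/7 activity was read by luminescence 30 min after adding Caspase-Glo 3/7 reagent at room temperature.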

[3] = Caspase-3/7 induction in CHO-K1 cells by small molecules, qHTS cell viability counter screen (AID 1346979); also: nearly all actives have a fitted effect of over 35% in size; also: potency is read from the fitted curve at half-maximal effect
How it was run: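 Multiplexed with Caspase-Glo 3/7 in CHO-K1 cells, this counter screen added CellTiter-Fluor after 16hr of compound exposure and recorded fluorescence 1hr later.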

[4] = Caspase-3/7 induction in CHO-K1 cells by small molecules, qHTS assay (AID 1346980); also: nearly all actives have a fitted effect of over 15% in size
How it was run: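 Wild-type cells were seeded at 1,500 per well and settled 5 hr at 37 C, 5% CO2, then exposed to DMSO-dissolved compounds for 17 hr. Caspase-Glo 3/7 reagent was added, and luminescence was read after 30min at room temperature.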

[5] = Caspase-3/7 induction in HepG2 cells by small molecules, qHTS cell viability counter screen (AID 1346981); also: nearly all actives have a fitted effect of over 30% in size; also: potency is read from the fitted curve at half-maximal effect
How it was run: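 Fluorescence read-out of live-cell protease activity (CellTiter-Fluor) after 1 hr with reagent. This was measured in the same wells as the caspase-3/7 luminescence, on HepG2 cells exposed to DMSO-dissolved compounds for 16 hr at 37 C.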

[6] = target: Nuclear receptor subfamily 1 group I member 2 (Homo sapiens) (UniProt O75469); assay: Human pregnane X receptor (PXR) small molecule agonists, qHTS assay (AID 1346982); also: nearly all actives have a fitted effect of over 35% in size; also: potency is read from the fitted curve at half-maximal effect
Sequence of Nuclear receptor subfamily 1 group I member 2 (Homo sapiens) (O75469 whole entry, looked up): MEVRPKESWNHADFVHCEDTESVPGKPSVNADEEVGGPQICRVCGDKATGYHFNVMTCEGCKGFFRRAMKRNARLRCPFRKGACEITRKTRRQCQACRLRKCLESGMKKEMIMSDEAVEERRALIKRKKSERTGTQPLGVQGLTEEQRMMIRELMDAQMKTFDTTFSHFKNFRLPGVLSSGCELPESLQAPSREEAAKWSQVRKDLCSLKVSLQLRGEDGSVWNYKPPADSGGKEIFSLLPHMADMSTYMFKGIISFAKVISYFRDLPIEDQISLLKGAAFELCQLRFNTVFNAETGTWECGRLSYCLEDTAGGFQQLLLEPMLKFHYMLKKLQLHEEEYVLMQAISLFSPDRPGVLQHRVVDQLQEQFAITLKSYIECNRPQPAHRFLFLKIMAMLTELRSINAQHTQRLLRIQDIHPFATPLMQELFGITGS
How it was run: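 HepG2 PXR-Luc reporter line, 5% charcoal-stripped FBS; 5 hr pre-incubation, compound (DMSO) 24 hr at 37 C/5% CO2; ONE-Glo 30 min RT; luminescence read-out.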

[7] = target: Cytochrome P450 2D6 (Homo sapiens) (UniProt P10635); assay: Cytochrome P450 Family 2 Subfamily D Member 6 (CYP2D6) small molecule antagonists: luciferase reporter qHTS assay (AID 1671196); also: nearly all actives have a fitted effect of over 50% in size; also: potency is read from the fitted curve at half-maximal effect
Sequence of Cytochrome P450 2D6 (Homo sapiens) (P10635 whole entry, looked up): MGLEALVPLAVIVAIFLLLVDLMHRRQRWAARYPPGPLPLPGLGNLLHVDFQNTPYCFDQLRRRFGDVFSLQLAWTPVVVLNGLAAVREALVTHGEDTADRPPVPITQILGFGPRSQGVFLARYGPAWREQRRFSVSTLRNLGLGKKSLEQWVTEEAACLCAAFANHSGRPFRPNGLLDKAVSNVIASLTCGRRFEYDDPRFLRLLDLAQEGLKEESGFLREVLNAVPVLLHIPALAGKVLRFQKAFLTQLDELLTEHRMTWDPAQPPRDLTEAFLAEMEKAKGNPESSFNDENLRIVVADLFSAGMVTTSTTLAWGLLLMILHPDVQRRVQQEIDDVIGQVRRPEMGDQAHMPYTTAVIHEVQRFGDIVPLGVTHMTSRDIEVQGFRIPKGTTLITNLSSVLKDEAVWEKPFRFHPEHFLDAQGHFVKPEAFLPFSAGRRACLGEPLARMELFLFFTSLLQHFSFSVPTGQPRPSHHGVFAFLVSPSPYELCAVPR
How it was run: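 Luminogenic proluciferin substrate, CYP2D6 enzyme; 10 min RT preincubation with compound, NADPH regeneration system added, 1 h RT. Stop/detection reagent, 20 min RT, luminescence read (RLU). Signal proportional to CYP activity.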

[8] = target: Cytochrome P450 2C19 (Homo sapiens) (UniProt P33261); assay: Cytochrome P450 Family 2 Subfamily C Member 19 (CYP2C19) small molecule antagonists: luciferase reporter qHTS assay (AID 1671197); also: nearly all actives have a fitted effect of over 65% in size; also: potency is read from the fitted curve at half-maximal effect
Sequence of Cytochrome P450 2C19 (Homo sapiens) (P33261 whole entry, looked up): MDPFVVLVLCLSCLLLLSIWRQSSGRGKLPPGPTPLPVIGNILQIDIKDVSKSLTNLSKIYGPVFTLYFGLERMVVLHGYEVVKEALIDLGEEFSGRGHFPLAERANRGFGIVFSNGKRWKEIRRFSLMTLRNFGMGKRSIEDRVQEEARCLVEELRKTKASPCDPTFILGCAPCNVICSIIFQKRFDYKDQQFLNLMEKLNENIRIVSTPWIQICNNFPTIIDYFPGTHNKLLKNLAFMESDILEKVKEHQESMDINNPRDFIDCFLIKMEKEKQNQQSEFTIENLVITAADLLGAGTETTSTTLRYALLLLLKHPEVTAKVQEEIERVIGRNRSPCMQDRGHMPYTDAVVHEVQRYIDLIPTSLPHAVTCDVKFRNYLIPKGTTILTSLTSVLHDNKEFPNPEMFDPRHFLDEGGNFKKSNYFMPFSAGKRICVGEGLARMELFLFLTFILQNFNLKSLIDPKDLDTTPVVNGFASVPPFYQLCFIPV
How it was run: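 Inhibition of CYP2C19 was scored from loss of luminescence in a P450-Glo proluciferin substrate assay, NADPH-started and run 1 h at 37C, with ketoconazole as positive control.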

[9] = target: Cytochrome P450 1A2 (Homo sapiens) (UniProt P05177); assay: Cytochrome P450 Family 1 Subfamily A Member 2 (CYP1A2) small molecule antagonists: luciferase reporter qHTS assay (AID 1671199); also: nearly all actives have a fitted effect of over 50% in size; also: potency is read from the fitted curve at half-maximal effect
Sequence of Cytochrome P450 1A2 (Homo sapiens) (P05177 whole entry, looked up): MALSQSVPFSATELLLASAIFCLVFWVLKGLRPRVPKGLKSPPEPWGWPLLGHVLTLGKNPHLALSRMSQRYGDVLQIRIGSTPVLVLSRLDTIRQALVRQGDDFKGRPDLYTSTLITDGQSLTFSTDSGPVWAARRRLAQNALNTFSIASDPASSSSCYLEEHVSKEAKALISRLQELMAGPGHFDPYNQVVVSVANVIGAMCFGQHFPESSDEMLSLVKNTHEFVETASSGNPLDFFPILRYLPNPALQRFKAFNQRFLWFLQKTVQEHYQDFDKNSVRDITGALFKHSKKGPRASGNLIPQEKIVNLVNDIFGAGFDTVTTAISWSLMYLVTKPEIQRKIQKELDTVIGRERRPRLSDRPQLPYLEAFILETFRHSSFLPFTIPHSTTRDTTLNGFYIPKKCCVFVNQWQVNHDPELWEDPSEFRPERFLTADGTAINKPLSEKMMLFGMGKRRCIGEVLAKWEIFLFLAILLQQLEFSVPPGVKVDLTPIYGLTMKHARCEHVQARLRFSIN
How it was run: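 Luminescence readout (relative luminescence units) after luciferin detection reagent, 20 min RT. Preceded by 1 h room-temperature CYP1A2 reaction with NADPH regeneration solution following 10 min compound preincubation with enzyme and proluciferin substrate. Furafylline positive control.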

[10] = target: Voltage-gated inwardly rectifying potassium channel KCNH2 (Homo sapiens) (UniProt Q12809); assay: Human Ether-a-go-go-Related Gene (hERG) channel small molecule antagonists: fluorescence cell-based qHTS assay (AID 1671200);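 also: hERG-expressing U2OS cells given a thallium stimulus after FluxOR II dye loading; series mostly up to about 77 µM; nearly all actives have a fitted effect of over 50% in size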
Sequence of Voltage-gated inwardly rectifying potassium channel KCNH2 (Homo sapiens) (Q12809 whole entry, looked up): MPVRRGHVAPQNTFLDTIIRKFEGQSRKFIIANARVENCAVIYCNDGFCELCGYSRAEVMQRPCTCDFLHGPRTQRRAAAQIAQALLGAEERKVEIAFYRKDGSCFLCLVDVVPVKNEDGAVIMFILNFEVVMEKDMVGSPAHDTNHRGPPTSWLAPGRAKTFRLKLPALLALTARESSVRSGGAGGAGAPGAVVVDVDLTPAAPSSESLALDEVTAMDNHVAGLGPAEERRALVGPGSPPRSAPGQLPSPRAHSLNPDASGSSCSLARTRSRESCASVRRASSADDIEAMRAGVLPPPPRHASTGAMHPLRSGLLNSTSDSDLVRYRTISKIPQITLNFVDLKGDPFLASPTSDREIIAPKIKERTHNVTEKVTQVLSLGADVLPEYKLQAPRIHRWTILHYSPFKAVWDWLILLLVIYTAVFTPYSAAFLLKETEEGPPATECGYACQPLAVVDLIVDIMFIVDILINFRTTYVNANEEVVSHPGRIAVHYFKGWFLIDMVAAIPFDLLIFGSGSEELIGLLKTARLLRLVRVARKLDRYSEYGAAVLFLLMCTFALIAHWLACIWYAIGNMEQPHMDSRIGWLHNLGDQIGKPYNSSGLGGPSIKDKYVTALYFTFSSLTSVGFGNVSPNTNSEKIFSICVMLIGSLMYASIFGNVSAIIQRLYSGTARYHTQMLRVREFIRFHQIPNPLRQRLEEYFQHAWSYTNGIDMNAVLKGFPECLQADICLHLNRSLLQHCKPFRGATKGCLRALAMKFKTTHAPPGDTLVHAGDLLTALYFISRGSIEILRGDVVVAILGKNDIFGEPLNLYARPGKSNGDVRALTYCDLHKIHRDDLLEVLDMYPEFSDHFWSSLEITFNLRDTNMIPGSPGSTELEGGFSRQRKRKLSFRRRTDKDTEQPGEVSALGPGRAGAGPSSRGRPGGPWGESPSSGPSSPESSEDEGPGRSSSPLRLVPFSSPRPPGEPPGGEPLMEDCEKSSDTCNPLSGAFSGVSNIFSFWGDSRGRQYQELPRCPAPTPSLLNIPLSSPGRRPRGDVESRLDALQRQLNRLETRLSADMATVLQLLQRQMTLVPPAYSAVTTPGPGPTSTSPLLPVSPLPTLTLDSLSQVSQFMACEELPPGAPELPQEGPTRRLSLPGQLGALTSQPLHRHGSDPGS
How it was run: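 Cell line hERG-U2OS; dye FluxOR II, 1 h RT dark; Tl+ stimulus; ex 480/em 540 nm, read each second for 2 min.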

[11] = target: Cytochrome P450 3A4 (Homo sapiens) (UniProt P08684); assay: Cytochrome P450 Family 3 Subfamily A Member 4 (CYP3A4) small molecule antagonists: luciferase reporter qHTS assay (AID 1671201); also: nearly all actives have a fitted effect of over 50% in size; also: potency is read from the fitted curve at half-maximal effect
Sequence of Cytochrome P450 3A4 (Homo sapiens) (P08684 whole entry, looked up): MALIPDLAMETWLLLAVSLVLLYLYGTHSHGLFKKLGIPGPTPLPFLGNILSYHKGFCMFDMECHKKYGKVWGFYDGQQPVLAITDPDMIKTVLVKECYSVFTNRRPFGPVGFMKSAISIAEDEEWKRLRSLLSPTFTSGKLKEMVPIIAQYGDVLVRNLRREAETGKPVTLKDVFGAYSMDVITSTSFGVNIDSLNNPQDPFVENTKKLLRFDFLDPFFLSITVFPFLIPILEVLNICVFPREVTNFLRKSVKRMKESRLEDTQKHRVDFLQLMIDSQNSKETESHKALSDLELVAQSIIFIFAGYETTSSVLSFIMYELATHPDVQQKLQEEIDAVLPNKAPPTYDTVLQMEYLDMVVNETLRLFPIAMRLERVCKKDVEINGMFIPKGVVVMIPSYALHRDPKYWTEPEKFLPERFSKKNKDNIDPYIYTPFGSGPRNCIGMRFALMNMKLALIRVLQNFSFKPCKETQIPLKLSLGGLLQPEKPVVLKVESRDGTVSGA
How it was run: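 Room-temperature assay throughout: 10 min compound–enzyme/substrate preincubation, 1 h reaction after NADPH regeneration solution, 20 min detection. Luciferin formed from proluciferin substrate is quantified by luminescence.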

[12] = target: Cytochrome P450 2C9 (Homo sapiens) (UniProt P11712); assay: Cytochrome P450 Family 2 Subfamily C Member 9 (CYP2C9) small molecule antagonists: luciferase reporter qHTS assay (AID 1671198); also: nearly all actives have a fitted effect of over 50% in size; also: potency is read from the fitted curve at half-maximal effect
Sequence of Cytochrome P450 2C9 (Homo sapiens) (P11712 whole entry, looked up): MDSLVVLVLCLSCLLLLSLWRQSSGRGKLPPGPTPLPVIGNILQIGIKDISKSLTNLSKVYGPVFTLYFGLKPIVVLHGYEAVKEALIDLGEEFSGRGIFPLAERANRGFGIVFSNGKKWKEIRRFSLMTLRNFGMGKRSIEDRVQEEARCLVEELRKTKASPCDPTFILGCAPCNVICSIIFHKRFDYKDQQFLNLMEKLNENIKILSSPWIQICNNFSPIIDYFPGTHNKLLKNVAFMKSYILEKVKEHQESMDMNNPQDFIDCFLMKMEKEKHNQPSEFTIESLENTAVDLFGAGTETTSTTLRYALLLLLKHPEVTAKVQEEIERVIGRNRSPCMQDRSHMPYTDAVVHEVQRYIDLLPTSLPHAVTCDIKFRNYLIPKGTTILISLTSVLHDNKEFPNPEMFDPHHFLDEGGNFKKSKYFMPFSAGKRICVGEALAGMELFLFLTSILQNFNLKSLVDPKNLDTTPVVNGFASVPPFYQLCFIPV
How it was run: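 CYP2C9 activity was measured with a P450-Glo proluciferin substrate. Enzyme–substrate mix was held with compound for 10 min at room temperature, then NADPH regeneration solution was added for 1 h at 37C. Luciferin product was read as luminescence.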

[13] = target: Nuclear receptor subfamily 1 group I member 2 (Rattus norvegicus) (UniProt Q9R1A7); assay: Rat pregnane X receptor (rPXR) activation by small molecules, qHTS assay (AID 1346983); settings: rPXR luciferase reporter cells, One-Glo luminescence, 24 h; max activation: stronger effect = higher value; also: nearly all actives have a fitted effect of over 20% in size
Sequence of Nuclear receptor subfamily 1 group I member 2 (Rattus norvegicus) (Q9R1A7 whole entry, looked up): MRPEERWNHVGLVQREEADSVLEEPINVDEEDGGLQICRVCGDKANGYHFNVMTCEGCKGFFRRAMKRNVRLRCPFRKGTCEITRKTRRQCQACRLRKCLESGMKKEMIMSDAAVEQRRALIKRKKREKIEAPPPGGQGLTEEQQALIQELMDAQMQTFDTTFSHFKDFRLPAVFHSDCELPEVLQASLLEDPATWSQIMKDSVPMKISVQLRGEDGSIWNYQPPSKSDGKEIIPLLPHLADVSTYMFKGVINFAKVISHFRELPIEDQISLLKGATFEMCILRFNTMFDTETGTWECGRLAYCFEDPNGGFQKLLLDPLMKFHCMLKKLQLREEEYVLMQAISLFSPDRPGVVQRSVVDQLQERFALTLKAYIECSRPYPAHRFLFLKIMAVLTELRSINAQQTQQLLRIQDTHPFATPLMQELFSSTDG
How it was run: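 Cell-based rPXR luciferase reporter assay, 2,000 cells per well, rested 5hr at 37 C before compound addition in DMSO, then 24 hr at 37 C. One-Glo reagent was added and luminescence read after 30 min at room temperature.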

[14] = target: Nuclear receptor subfamily 1 group I member 2 (Homo sapiens) (UniProt O75469); assay: CYP3A4 induction through human pregnane X receptor (PXR) by small molecules, qHTS assay (AID 1346984); also: nearly all actives have a fitted effect of over 40% in size
How it was run: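 HepG2-derived DPX-2 line carrying PXR plus a CYP3A4-promoter luciferase reporter; cells plated 5 hr, compound-exposed 24 hr at 37C. CYP3A4 activity probed with 3uM (final) Luciferin-IPA for 3hr, then luciferase read after One-Glo.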

[15] = target: Nuclear receptor subfamily 1 group I member 2 (Homo sapiens) (UniProt O75469); assay: Human pregnane X receptor (PXR) activation by small molecules, qHTS assay (AID 1346985); also: nearly all actives have a fitted effect of over 40% in size
How it was run: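 DPX-2 cells (HepG2 co-transfected with a PXR response element and a CYP3A4-promoter luciferase construct) were seeded at 2,000 per well, rested 5 hr at 37C, then exposed to DMSO-dissolved compounds for 24 hr. Activation was read as luciferase luminescence.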

[16] = Human pregnane X receptor (PXR) small molecule agonists, qHTS cell viability counter screen (AID 1346977); also: nearly all actives have a fitted effect of over 50% in size
How it was run: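 After a 5hr pre-incubation, PXR-Luc HepG2 cells received compounds plus positive control in DMSO and were kept 24hr at 37C. Cell viability was quantified by fluorescence from CellTiter-Fluor added for the final hour.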
% is scaled to controls: 0 for no effect and ±100 for the full control effect.

CC(C)=CCC[C@H](C)CCO
inactive: outcome [1] | Potency [2] | Potency [3] | Potency [4] | Potency [5] | Potency [6] | Potency [7] | Potency [9] | Potency [10]
active: Potency [8] 71 µM | Potency [11] 63.3 µM

Cc1cc(SC2=C(O)C[C@@](CCc3ccc(N)cc3)(C(C)C)OC2=O)c(C(C)(C)C)cc1CO
inactive: outcome [1] | Potency [2] | Potency [3] | Potency [4] | Potency [5] | Potency [7] | Potency [9] | Potency [10]
active: Potency [6] 30.6 µM | Potency [11] 3.99 µM

CC(C)=CCC/C(C)=C/C=N/O
active: Potency [6] 34.4 µM | Potency [7] 35.6 µM | Potency [12] 39.9 µM | Potency [9] 39.9 µM | Potency [11] 28.3 µM
inactive: outcome [1] | Potency [2] | Potency [3] | Potency [4] | Potency [5] | Potency [10]

Cc1c(Nc2ncccc2C(=O)O)cccc1C(F)(F)F
inactive: outcome [1] | Potency [2] | Potency [3] | Potency [4] | Potency [5] | max activation [13] -1.47% | Potency [14] | Potency [15] | Potency [7] | Potency [8] | Potency [11]

NC(=O)c1cc[n+](CC2=C(C(=O)[O-])N3C(=O)[C@@H](NC(=O)Cc4cccs4)[C@H]3SC2)cc1
inactive: Potency [16] | Potency [2] | Potency [3] | Potency [4] | Potency [5] | Potency [6] | max activation [13] -2.94% | Potency [14] | Potency [15] | Potency [7] | Potency [8] | Potency [12] | Potency [9] | Potency [10] | Potency [11]

CC(C)(C)c1ccc(CCC=O)cc1
inactive: outcome [1] | Potency [2] | Potency [4] | Potency [5] | Potency [6] | Potency [7]

O=c1[nH]nc(-c2ccc([N+](=O)[O-])o2)o1
inactive: outcome [1] | Potency [2] | Potency [4] | Potency [10] | Potency [11]
active: Potency [3] 61.1 µM | Potency [5] 54.5 µM | Potency [6] 61.1 µM | Potency [8] 79.6 µM | Potency [9] 31.7 µM

CCN(CC)CC(=O)OCC(=O)[C@@]1(O)CC[C@H]2[C@@H]3CCC4=CC(=O)CC[C@]4(C)[C@H]3[C@@H](O)C[C@@]21C
inactive: outcome [1] | Potency [2] | Potency [3] | Potency [4] | Potency [5] | Potency [7] | Potency [8] | Potency [12] | Potency [9] | Potency [10]

O=C(O)c1ccncc1
inactive: outcome [1] | Potency [2] | Potency [3] | Potency [4] | Potency [5] | Potency [10]

COc1cccc([C@H](O)C2CCN(CCc3ccc(F)cc3)CC2)c1OC
inactive: outcome [1] | Potency [2] | Potency [3] | Potency [4] | Potency [5] | Potency [6] | Potency [12] | Potency [9] | Potency [11]
active: Potency [7] 2 µM

COc1ccc(/C(C)=C/C(=O)O)c(OC)c1
inactive: Potency [16] | Potency [2] | Potency [3] | Potency [4] | Potency [5] | Potency [6] | Potency [7] | Potency [8] | Potency [12] | Potency [9] | Potency [10] | Potency [11]

OCCc1ccncc1
inactive: outcome [1] | Potency [2] | Potency [3] | Potency [4] | Potency [5] | Potency [6] | Potency [10]
active: Potency [9] 22.4 µM | Potency [11] 28.3 µM

CC/C=C\CCO
inactive: outcome [1] | Potency [2] | Potency [3] | Potency [4] | Potency [5] | Potency [6] | Potency [7] | Potency [8] | Potency [9] | Potency [10] | Potency [11]

S=c1[nH][nH]c(=S)s1
inactive: outcome [1] | Potency [3] | Potency [4] | Potency [5] | Potency [6] | Potency [9] | Potency [10] | Potency [11]
active: Potency [8] 22.4 µM | Potency [12] 20 µM

Oc1ccc(CCNCCCCCCNCCc2ccccc2)cc1O
active: Potency [7] 15.5 µM
inactive: outcome [1] | Potency [4] | Potency [5] | Potency [6] | Potency [9] | Potency [10] | Potency [11]

CCCCCCCCNC
active: Potency [8] 22.4 µM
inactive: outcome [1] | Potency [2] | Potency [3] | Potency [4] | Potency [6] | Potency [9] | Potency [11]

O=C(c1ccc(Cl)cc1)c1ccc(Cl)cc1
active: Potency [8] 1 µM | Potency [9] 2.52 µM
inactive: outcome [1] | Potency [3] | Potency [4] | Potency [5] | Potency [7] | Potency [10] | Potency [11]

Nc1ncnc2c1ncn2[C@@H]1O[C@H](CO)[C@@H](O)[C@H]1O
inactive: outcome [1] | Potency [2] | Potency [3] | Potency [4] | Potency [5] | Potency [10]

CC(=O)Nc1ccccc1O
inactive: outcome [1] | Potency [2] | Potency [3] | Potency [4] | Potency [5] | Potency [10]

CC(CC(C#N)(c1ccccc1)C(C)C)N(C)C (stereo unspecified)
inactive: Potency [16] | Potency [2] | Potency [3] | Potency [4] | Potency [5] | Potency [6] | Potency [8] | Potency [12] | Potency [9] | Potency [10]
active: Potency [7] 15.5 µM | Potency [11] 6.92 µM
